Source: PubChem (National Center for Advancing Translational Sciences (NCATS))
Hits are enriched below; roughly 2.7% of the tested compounds scored in any of these assays.
Tau fibril ThT: tau fibrillization inhibition (ThT binding); P10636; recombinant tau K18 P301L, heparin-induced fibrillization, ThT fluorescence; Potency, µM (series often up to 57.4 µM), for the others: top-dose activity, negative = inhibition, actives largely listed as inhibitors; actives 2.1% (n = 270,000); note: potency is the fitted concentration of half-maximal effect; nearly all actives have a fitted effect of over 55% in size
Target sequence (P10636 561-689 P618L limits assumed): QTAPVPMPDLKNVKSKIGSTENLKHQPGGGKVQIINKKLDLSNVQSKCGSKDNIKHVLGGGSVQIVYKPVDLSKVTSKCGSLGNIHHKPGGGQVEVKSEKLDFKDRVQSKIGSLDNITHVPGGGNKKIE
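Fibril formation assay: tau K18 P301L at 15 uM with trace Alexa 594 label, heparin inducer 20 uM, pH 7 sodium acetate buffer, 37 C for 6 hr; endpoint ThT signal.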
Tau fluor cs: counter-screen for tau fibril formation inhibitors | tau K18 P301L (four-repeat tau fragment) Alexa594 fluorescence, heparin fibrillization | Potency, µM (titrated, usually from 57.7 µM), inactives show at the highest dose activity change, negative = decrease | actives 0.93% (n = 280,000) | AID 1463; note: potency is the fitted concentration of half-maximal effect; nearly all actives have a fitted effect of over 55% in size
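Human K18 P301L tau (15 uM unlabeled plus 0.24 uM Alexa 594-labeled, final) in 100 mM sodium acetate pH 7 was mixed with compound and 20 uM heparin and incubated 6 hr at 37 C.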
FBPA coupling cs: coupling enzyme interference in Giardia aldolase counter-screen | activity change, negative = inhibition, % at 58.2 µM, hits read low | coupling enzyme system counterscreen, AmpLite Red fluorescence | actives 0.67% (n = 290,000) | AID 2472; in the data active = activity change below about -30%
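Counterscreen lacking aldolase: glyceraldehyde-3-phosphate coupling-enzyme reagent preincubated 10 min at RT with compound (at 57.5 uM final), then substrate/coupling system with AmpLite Red added; fluorescence read at 525/598 nm after 20 min RT.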
Tau fibril FP: tau fibrillization inhibition (FP); Potency, µM (series often up to 57.7 µM), without a hit: at the top dose activity, negative = inhibition, usual class: inhibitors; P10636; AID 1468; K18 P301L tau heparin fibrillization, Alexa594 FP, 6 h; actives 0.39% (n = 280,000); note: potency is the fitted concentration of half-maximal effect; nearly all actives have a fitted effect of over 55% in size
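Quantitative HTS format: compounds meet 15 uM recombinant K18 P301L tau and Alexa 594-tau tracer in 100 mM sodium acetate pH 7; 20 uM heparin triggers fibrillization at 37 C over 6 hr; FP gives the signal.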
* = called active by the depositor; u = inconclusive; x = no result given; [ ] = another dose, or the depositor's remark. Unless noted, calls come from the whole dose curve; as a rule, active = well fitted curve in the direction sought with a large enough effect; inconclusive = small, poorly fitted or top-dose-only effect, or another doubt; inactive = no such curve, though single readings can be large; an effect the other way counts as inactive or inconclusive. % is set by controls: 0 for no effect and ±100 for the full control effect.

SMILES	Tau fibril ThT	Tau fluor cs	FBPA coupling cs	Tau fibril FP
COc1ccc(-c2noc(COc3ccc(Br)cc3C)n2)cc1OC	u	-23%	x	-12%
CCOC(=O)c1ccc(Oc2coc3cc(O)ccc3c2=O)cc1	x	x	1	x
CNc1nc(-c2c[nH]c3ccccc23)cs1	25µM*	28µM*[quencher]	-5	u
COc1ccccc1CNc1ccnc(-c2ccc(N(C)C)cc2)n1	x	x	-8	x
Cc1cc2cc(C(c3nnnn3Cc3ccco3)N3CCc4ccccc4C3)c(=O)[nH]c2cc1C (stereo not drawn)	28µM*	-24%	-17	u
Nc1ncnc2nc(SCC(=O)Nc3cccc(C(F)(F)F)c3)[nH]c12	x	x	0	x
CCCC1=Nc2cc(C(=O)NCC(C)c3ccccc3)ccc2Sc2ccccc21 (stereo not drawn)	-9%	-15%	x	-2%
N#Cc1nc(COc2cccc(Cl)c2)oc1NCCc1ccccc1	u	u	x	-7%
O=C(NCCc1ccccc1)c1ccc(CSc2nc3cccnc3n2Cc2ccccc2)cc1	2%	-21%	x	-2%
COc1cccc(CNC(=O)c2sc3nc(C)cc(C)c3c2-n2cccc2)c1OC	7%	-3%	x	u
CCN(CC)C(=O)c1sc2c(c1C)c(=O)n(Cc1ccccc1)c(=O)n2CC(=O)Nc1ccc(OC)cc1	20%	-26%	x	-11%
COc1ccccc1NC(=O)CN(Cc1ccco1)C(=O)c1cncc(Br)c1	-15%	-11%	-31*	-3%
CC(N=Cc1cccc(O)c1O)c1ccccc1 (stereo not drawn)	5µM*	u	-39*	u
COc1ccc(CCNC(=O)CCCn2c(=O)c3ccccc3n(Cc3cccc(Cl)c3)c2=O)cc1OC	-15%	-11%	x	-3%
Cc1nc2c(-c3ccc(F)cc3)c(C)nn2c(C)c1CCC(=O)Nc1ccccc1F	-3%	-9%	2	-7%
CCN(CC)c1ccc(/C=N/NC(=O)Cc2nnc(NC(=O)Nc3ccccc3)s2)cc1	u	7.1µM*[quencher]	5	7%
COc1ccc(N2C(=O)C(Cl)=C(Nc3ccccc3O)C2=O)cc1	10µM*	u	-1	u
CN1CCN(S(=O)(=O)c2ccc(NC(=O)Nc3cccc(Cl)c3)cc2)CC1	u	u	-1	18µM*
COC(=O)c1ccc(-c2nc3cc(Cl)c(N)cc3s2)cc1	u	-27%	-32*	-4%
COc1ccccc1Nc1nn2c(=O)c3ccc(C(=O)NC4CCCCC4)cc3nc2s1	0%	-10%	x	8%
CC(=O)c1ccc(NC(=O)c2cc(-c3ccc(Cl)c(Cl)c3)on2)cc1	u	-14%	x	1%
O=C1N=C(N2CCOCC2)S/C1=C/c1cc2c(cc1[N+](=O)[O-])OCO2	18µM*	u	1	u
N#CC(C#N)=c1ccc2c(c1)NC1(CCCCC1)N=2	14µM*	u	-16	25µM*
Cc1ccsc1/C=N\NC(=O)CC(=O)NCc1ccccc1	5%	-1%	-36*	-6%
O=C(CN1CCCc2ccccc21)N/N=C/c1c(O)ccc2ccccc12	u	14µM*[quencher]	1	15%
SMILES	Tau fibril ThT	Tau fluor cs	FBPA coupling cs	Tau fibril FP
Oc1c(Br)cc(Br)cc1C=Nc1ccc2c(c1)OCCO2	11µM*	-16%	-6	u
C/C(=N/NC(=O)c1cc(-c2cccc([N+](=O)[O-])c2)n[nH]1)c1cccc(O)c1	u	-18%	-1	-2%
CC(C)CN1CCc2nc(-c3ccccc3)c3c(c2CC1)COC(C)C3 (stereo not drawn)	-4%[11.5 µM]	-4%[11.6 µM]	1	-6%[11.6 µM]
Nc1ccccc1Nc1cc(-c2ccccc2)nn1-c1ccccc1	u	14µM*[quencher]	1	16%
Cc1ccc2[nH]c(=O)c(C(c3nnnn3C3CCCC3)N3CCCc4ccccc43)cc2c1 (stereo not drawn)	u	-27%	-44*	11%
Cc1ccc(C(=O)NC(=S)Nc2cccc3nsnc23)cc1	13µM*	-22%	-29	u
Cn1nc(C(=O)N2CCN(c3ccccc3)CC2)c2c1-c1ccccc1SC2	-3%	-1%	x	4%
Cc1ccc(-c2cc(C(=O)O)c3cc(Br)ccc3n2)o1	20µM*	-16%	-6	u
CCN(CC)CCCN1C=C2C(=O)C(C)(OC(=O)c3cccs3)C(=O)C=C2C=C1CCCC(=O)OC (stereo not drawn)	5%[11.5 µM]	-1%[11.6 µM]	-1	8%[11.6 µM]
Cc1nc2ccc(Br)cn2c1C(=O)N/N=C\c1ccc(C(C)C)cc1	x	x	0	x
CNc1ccc(Br)cc(C(=O)/C=C/c2cccc(Cl)c2Cl)c1=O	7.1µM*	u	-11	u
CCOc1ccc(N2C(=O)CNC2=S)cc1	-15%	-13%	0	-1%
CC1(OC(=O)C2CCCC2)C(=O)C=C2C=C3CCCN3C=C2C1=O (stereo not drawn)	-16%[11.5 µM]	-10%[11.6 µM]	-11	-6%[11.6 µM]
N#Cc1c(N(CCO)CCO)nc(N)c2c(N)nc3c(c12)CC(=O)N3Cc1cccs1	16µM*	u	-31*	u
COc1ccc(C(=O)C(/C=N/O)=N/Nc2ccc(F)cc2)cc1	u	-19%	5	17%
COc1cc(/C=N/Nc2nc3ccccc3[nH]2)ccc1O	5µM*	u	1	u
COc1cccc(-c2cncnc2Nc2ccccc2)c1	x	x	-2	x
O=[N+]([O-])c1cccnc1N1CCC(c2cc(-c3ccc(Cl)cc3)n[nH]2)CC1	7.9µM*	u	0	-8%
O=C(CSc1nc2ccccc2n1CCc1ccccc1)c1ccc(O)c(O)c1	u	25µM*[quencher]	0	-3%
CC(=O)c1c(C)n(CCO)c2ccc(O)cc12	0%	-3%	7	3%
COc1ccccc1CNC(=O)CC(c1ccc(F)cc1)N1Cc2ccccc2C1=O (stereo not drawn)	14%	5%	x	-4%
Cc1cccc(NC(=O)Cc2c(F)cccc2Cl)n1	x	x	0	x
COc1ccc(Nc2cc(C)c3cc(NC(=O)COc4cccc(C)c4)ccc3n2)cc1	7.1µM*	11µM*[quencher]	x	u
CNc1ccc(Br)cc(C(=O)/C=C/c2cccc(OC)c2OC)c1=O	14µM*	u	-32*	u
Oc1c(C(c2ccccc2F)N2CCN(c3ccccc3F)CC2)sc2nc(-c3ccco3)nn12 (stereo not drawn)	u	-25%	x	-15%
O=C(Nc1ccccc1Br)N1CCC(CN2CCCC2)CC1	u	-12%	x	u
CCc1ccc(S(=O)(=O)NCc2ccc3c(c2)CCN3C(=O)c2ccc(C)cc2)cc1	-13%	-22%	x	-4%
COc1ccc(S(=O)(=O)c2ccc(O)cc2)cc1	-8%	-8%	7	0%
CC[N+](CC)(CC#Cc1ccccc1)CC#Cc1ccccc1	-1%	5%	0	4%
O=c1c(-c2ccc(F)cc2)nc2cnc(N3CCNCC3)nc2n1C1CC1	x	x	2	x
